A selection: hits, their analogues and other compounds. The true share with any hit is near 6.3%.
Abs 340nm: compound light absorbance at 340 nm, profiling panel, artefact control, biochemical, MLSMR library, data from PS, PMK, MK assays | AID 708, 2007 | 65,000 tested, under 10 active | compound absorbance at 340 nm, fold over control | fold change at 10 µM;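 active means at 10 µM dose, initial 340 nm absorbance at least 2 fold that of control wells; inactive means change under 2 fold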;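 further: initial absorbance extrapolated from kinetic A340 decline of NADH oxidation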
DPM-DC inhibit: S. pneumoniae DPM-DC inhibitors, primary screen, biochemical, PK/LDH-coupled NADH fluorescence; AID 556, 2006; hit rate 0.49% among 65,000; calls only at 10 µM; purified DPM-DC;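 active means the 320 compounds with the highest percent inhibition in the single-dose primary screen, excluding strongly autofluorescent ones, cut at about 32% in these data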;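 further: kinetic rate of NADH fluorescence loss reporting ADP formed by the decarboxylase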
PMK inhibit: S. pneumoniae PMK inhibitors, primary screen, biochemical, mevalonate pathway, pilot trial included; phosphomevalonate kinase (Streptococcus pneumoniae D39); purified PMK, PK/LDH-coupled NADH absorbance 340 nm; inhibition, % at 10 µM; hit rate 0.49% among 65,000; AID 539, 2006;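 active means top-ranked compounds by inhibition in the single 10 µM screen, taking a fixed number of the strongest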;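 further: 0% = full reaction with DMSO carrier and 100% = background rate without enzyme reaction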
MK inhibit: S. pneumoniae MK inhibitors, primary screen, biochemical, PK/LDH-coupled NADH absorbance; AID 555, 2006; mevalonate kinase [Streptococcus pneumoniae D39]; inhibition, % at 10 µM; purified MK, PK/LDH-coupled NADH absorbance 340 nm; hit rate 0.48% among 65,000;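 active means ranked among the strongest by inhibition in the single 10 µM screen, a fixed top-ranked set picked for dose follow-up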
NADH coupling: inhibitors of PK/LDH coupling enzymes, profiling panel, artefact control, biochemical, MLSMR library; hit rate 0.02% among 65,000; coupled PK/LDH NADH assays, four targets; IC50, µM (top dose mostly 10 µM), inactives show at the top dose inhibition; AID 774, 2007;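 active means single-dose screening hits from any of four coupled enzyme assays that gave an IC50 when retested across doses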;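 further: the DPM-DC format reads NADH fluorescence rather than 340 nm absorbance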
Autofluor 339: intrinsic fluorescence of library compounds, ex339/em460 – biochemical, MLSMR library, data from DPM-DC assay, artefact control, profiling panel. compound autofluorescence, ex339/em460 nm, NADH buffer; active compounds read high; 1 = no-compound wells, NADH background. fluorescence fold increase at 10 µM. AID 709, 2007. hit rate 5.5% among 65,000;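 active means at 10 µM, mean starting fluorescence two-fold or more over control wells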;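 further: signal is the first read of a kinetic run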
Starred values were filed as active, the others as inactive; i = inactive; . = not tested or not shown; + = active, no number.

SMILES | Abs 340nm | DPM-DC inhibit | PMK inhibit | MK inhibit | NADH coupling | Autofluor 339
NC(=O)CCc1c[nH]c2ccccc12 | 1 | i | 5 | 6 | 4% | 1.2
CCN1CCN(Cc2c(O)ccc3c(=O)c(-c4ccccc4OC)coc23)CC1 | 1.1 | . | 12 | 3 | 8% | 5*
OCC(CO)(CO)N=Cc1cc(Br)ccc1O | 1 | i | 20 | 19 | 15% | 1.2
CCOC(=O)N1CCN(C(=O)Nc2ccc3nc(-c4ccccn4)c(-c4ccccn4)nc3c2)CC1 | 1.1 | . | 0 | 5 | 3% | 2.2*
Cn1c(=O)[nH]c(=O)c2c1nc(NC1CCCCC1)n2Cc1ccccc1 | 0.98 | + | 17 | 37 | 31% | 2.5*
Cc1cc(N2CCN(C)CC2)nc2ccc(NC(=O)CCC(=O)NCc3ccco3)cc12 | 1.1 | i | 6 | 7 | 13% | 3.5*
CCOC(=O)c1oc2cccc(OCC(O)CNC(C)C)c2c1C (stereo not given) | 1 | . | 10 | 13 | 12% | 3.6*
O=c1[nH]c2cc3c(cc2cc1CN(Cc1nnnn1CC1CCCO1)C1CCCCC1)OCO3 (stereo not given) | 1.1 | i | 16 | 7 | 8% | 1.6
Cn1c(=O)c2ncn(CC(=O)NCCC3=CCCCC3)c2n(C)c1=O | 1.1 | i | 5 | 6 | 4% | 1.1
Cn1c(C(=O)N2CCc3ccccc3C2)cc2c(=O)n3ccccc3nc21 | 1.1 | . | 13 | 0 | 7% | 5*
O=C(/C=C\Nc1cccc(F)c1)c1ccc2c(c1)OCO2 | 1.1 | i | 0 | 0 | 1% | 1.1
COC(=O)c1[nH]c2ccc(C)cc2c1NC(=O)C1=COCCO1 | 1.1 | i | 14 | 11 | 15% | 1.7
COC(=O)COc1cc(C)cc2oc(=O)c(CC(=O)OC)c(C)c12 | 1.1 | . | 1 | 11 | 6% | 2.1*
Cc1cc2c(cc1C)NC(CC(=O)NCc1ccccc1)C(=O)N2 (stereo not given) | 1.2 | . | 0 | 0 | 0% | 2.1*
OCCN(Cc1ccccc1)Cc1cccc(F)c1 | 1.1 | i | 0 | 45* | 15% | 1.2
Nc1nc(-c2nc3ccccc3[nH]2)cs1 | 1.1 | i | 0 | 2 | 1% | 1.1
COc1ccc(-n2nc3cc(C)c(NC(=O)C(C)C)cc3n2)cc1 | 1 | . | 8 | 3 | 6% | 5.1*
COc1cccc(CNC(=O)C2CCN(S(=O)(=O)N3CC(C)CC(C)C3)CC2)c1 (stereo not given) | 1 | i | 24 | 0 | 8% | 1
COc1ccc2cc3cc(C(=O)NCCN4CCc5ccccc5C4)oc3nc2c1 | 1.1 | . | 8 | 3 | 6% | 5.1*
CCN(CC)CCOC(=O)c1cccc(Br)c1 | 1 | i | 1 | . | 1% | 1.1
O=C(CSc1ncc(-c2ccc(F)cc2)[nH]1)NCc1ccco1 | 1 | i | 8 | 12 | 10% | 1.1
CC(c1ccco1)N(C(=O)CSc1ccc(Br)cc1)c1ccccn1 (stereo not given) | 1 | i | 13 | 1 | 5% | 1.1
COc1ccc(-c2cnn(-c3ccccc3)c2N)cc1OC | 1.1 | i | 2 | 5 | 2% | 1.1
CCOc1cc2[nH]c(=O)n(CCCC(=O)NCc3ccco3)c(=O)c2cc1OCC | 1 | i | 5 | 1 | 6% | 2.3*
Cc1[nH]c2ccc(Br)cc2c(=O)c1CN1CCCCC1 | 1.1 | i | 8 | 4 | 4% | 1.1
SMILES | Abs 340nm | DPM-DC inhibit | PMK inhibit | MK inhibit | NADH coupling | Autofluor 339
O=C(c1cnn2c(C(F)(F)F)cc(-c3ccccc3)nc12)N1CCOCC1 | 1.1 | i | 11 | 6 | 10% | 1.3
COC(=O)C1=C(C)n2nnnc2NC1c1cc2ccccc2o1 (stereo not given) | 1 | i | 11 | 16 | 9% | 1.1
CC(C(=O)Nc1ncc2c(n1)CC(C)(C)CC2=O)N1C(=O)c2ccccc2C1=O (stereo not given) | 0.99 | i | 14 | 11 | 8% | 1.1
CCC(=O)Oc1ccc(C/C(=N\O)c2ccc(O)cc2O)o1 | 1 | i | 14 | 0 | 2% | 1.1
CCC(NC(=O)c1ccccc1NC(=O)c1ccco1)C(=O)NC1CCCCC1 (stereo not given) | 1 | i | 0 | 0 | 0% | 1.1
Cc1ccc(NC(=O)c2oc3ccc(S(=O)(=O)N4CCOCC4)cc3c2C)cc1C | 1.1 | . | 11 | 4 | 5% | 3.1*
N#Cc1nc(-c2ccccc2F)oc1NCCc1ccccn1 | 1.1 | . | 0 | 8 | 4% | 2.3*
NC(=O)c1oc2ccccc2c1NC(=O)c1nc2ccccc2s1 | 1.1 | i | 4 | 2 | 2% | 2.6*
Cc1cccc2cc(C#N)c(NCCCn3ccnc3)nc12 | 0.98 | i | 17 | 0 | 12% | 2.6*
N#Cc1nc(-c2ccc(OCc3ccccc3)cc2)oc1N1CCOCC1 | 1 | i | 15 | 17 | 11% | 1.9
COc1ccccc1/C=C/CN1CC(C)OC(C)C1 (stereo not given) | 1.1 | i | 0 | 48* | 16% | 1.1
CCOC(=O)c1cnc(-n2nc(C)cc2C)nc1NC | 1 | i | 11 | 4 | 10% | 1.9
Cc1nn(-c2ccccc2)c2sc(-c3n[nH]c(=S)o3)cc12 | 1.1 | . | 10 | 2 | 6% | 3.9*
Cc1ccc(C)c(Cc2c(C)nc3c(C(=O)N4CCOCC4)cnn3c2C)c1 | 1 | i | 10 | 0 | 10% | 3.8*
COC(=O)c1ccc(-c2nc3ccccc3o2)cc1 | 1.1 | . | 3 | 0 | 2% | 4.6*
COC(=O)c1cc(=O)n(Cc2ccco2)c(=Nc2ccc(F)c(Cl)c2)s1 | 1.1 | i | 6 | 5 | 4% | 1
COCCOC(=O)C1=C(C)NC2=C(C(=O)CC(c3cccs3)C2)C1c1ccsc1 (stereo not given) | 1.1 | i | 12 | 2 | 12% | 2.4*
CCN(CC)CCCN(Cc1cc2cc3c(cc2[nH]c1=O)OCCO3)C(=O)Nc1ccc(F)cc1 | 1.1 | i | 6 | . | 11% | 3.2*
COc1cc(C(=O)N2CCCN(c3nc4cc(C)ccc4cc3C#N)CC2)cc(OC)c1OC | 1 | i | 12 | . | 10% | 1.9
COc1cccc(OC)c1-c1nnc(-c2cn(C)c3ccccc23)o1 | 0.99 | . | 13 | 4 | 9% | 3.8*
O=C(Nc1ccc2nc(-c3cccs3)c(-c3cccs3)nc2c1)N1CCOCC1 | 1.1 | + | 9 | 5 | 19% | 2.5*
Cc1ccc(C2C(C#N)=C(N)Oc3nc(-c4ccccc4)[nH]c32)o1 (stereo not given) | 1 | i | 10 | 6 | 5% | 1.1
COC(=O)Nc1nnc(-c2ccncc2)s1 | 1.1 | . | 4 | 10 | 7% | 3.7*
